D2 ag-1: HTS Assay for Allosteric Agonists of the Human D2 Dopamine Receptor: Primary Screen for Agonists; AID 485358, 2010; HEK293 T-REx D2 cells, calcium flux agonist mode; D(2) dopamine receptor (Homo sapiens), P14416; activation, % at 2 µM; 0.53% of 340,000 active;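 active = activation over 3 SD above normal in the single-dose calcium agonist read, cut at about 30% in these data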
Target sequence (P14416 whole entry, looked up): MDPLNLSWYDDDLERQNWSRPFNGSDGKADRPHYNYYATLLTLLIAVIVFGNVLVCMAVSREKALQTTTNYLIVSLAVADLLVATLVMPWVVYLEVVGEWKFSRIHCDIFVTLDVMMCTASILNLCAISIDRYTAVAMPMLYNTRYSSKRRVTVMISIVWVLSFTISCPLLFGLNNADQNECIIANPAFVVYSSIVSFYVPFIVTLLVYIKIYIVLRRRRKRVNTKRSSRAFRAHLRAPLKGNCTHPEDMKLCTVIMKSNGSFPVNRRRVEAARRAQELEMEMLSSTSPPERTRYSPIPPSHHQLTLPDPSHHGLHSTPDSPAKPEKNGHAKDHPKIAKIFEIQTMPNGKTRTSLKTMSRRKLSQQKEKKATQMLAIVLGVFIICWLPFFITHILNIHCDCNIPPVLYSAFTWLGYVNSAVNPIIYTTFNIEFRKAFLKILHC
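Calcium-flux readout, 1 cycle/sec over 180 s following compound pin transfer, in inducible HEK293 Trex D2 cells (force-coupled); dopamine controls included. Positive calcium responses during this window marked compounds as potential agonists.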
D2 antag: HTS Assay for Allosteric Antagonists of the Human D2 Dopamine Receptor: Primary Screen for Antagonists; D(2) dopamine receptor (Homo sapiens), P14416; HEK293 TREx D2 cells, calcium flux, dopamine EC80; inhibition, % at 10 µM; 2% of 340,000 active; AID 485344, 2010; in the data active = inhibition above about 30%; inactive = below that, where a call was filed
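Overnight-induced (tetracycline, 30 C) HEK293 T-REx cells carrying force-coupled D2 receive a no-wash calcium dye, then compound, then EC80 dopamine at 180 s; signals are read kinetically throughout.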
D2 PAM-1: HTS Assay for Positive Allosteric Modulators of the Human D2 Dopamine Receptor: Primary Screen for Potentiators. D(2) dopamine receptor (Homo sapiens), P14416. HEK293 T-REx D2, calcium flux, EC20 dopamine potentiation. potentiation, % at 10 µM. 0.34% of 340,000 active. AID 485347, 2010;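 active = potentiation over 3 SD above the plate norm, cut at about 30% in these data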
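Calcium flux readout, no-wash dye, 1 read/s. Inducible HEK293 Trex D2 line, overnight 30 C. Compound alone 180 s (agonist flags), then EC20 dopamine, another 180 s to score potentiation.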
D2 ag-2: Beta-Arrestin HTS for Positive Allosteric Modulators of the Human D2 Dopamine Receptor: Agonists. D(2) dopamine receptor (Homo sapiens), P14416. DiscoveRx PathHunter D2 beta-arrestin, luminescence, 90 min; 100% = 57 uM dopamine signal. activation, % (concentration not given with the values). 0.084% of 360,000 active. AID 624465, 2012; in the data active = activation above about 40%; inconclusive = between about 15% and that limit
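DiscoveRx PathHunter D2 beta-arrestin cells (2,100/well) attached overnight, then compound-stimulated 90 min at 37 C in HBSS/10 mM HEPES/0.1% Tween-20 buffer; beta-galactosidase complementation read by luminescence after 1 h at ambient temperature. Dopamine 57 uM final (EC100) as control.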
D2 PAM-2: Beta-Arrestin HTS for Positive Allosteric Modulators of the Human D2 Dopamine Receptor: Potentiators; D(2) dopamine receptor (Homo sapiens), P14416; DiscoveRx D2 beta-arrestin cells, luminescence, 90 min; 100% = 57 uM dopamine signal; potentiation, % (no concentration beside the values); 0.23% of 360,000 active; in the data active = potentiation above about 50%; inconclusive = mostly about 30% to 49%
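PathHunter D2 cells, attached overnight at 37 deg C, received compound in DMSO plus dopamine at EC20 (50 nM final) for 90 min at 37 deg C. Beta-arrestin recruitment was read as luminescence after 1 h with detection reagent at ambient temperature.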
Each line names hits and unclear results; the compound was inactive in the other large screens. In the library only some 2.4% were active in any assay of this set; here they are far more common.

CSc1ccc(OC2CCCCC2NS(=O)(=O)c2ccccc2)cc1 (stereo not drawn)	none
COc1ccc(NC(=O)c2ccc(Br)c(S(=O)(=O)N3CCOCC3)c2)cc1	D2 PAM-1 33
CCc1ccc(CNC(=O)CSCc2cnn(-c3ccccc3)c2-n2cccc2)cc1	none (no result: D2 antag, D2 ag-2, D2 PAM-2)
CCOc1ccc(C(=O)NCc2ccncc2)cc1OCC	D2 antag 34.4
CCOC(=O)C1=NN(c2ccccc2)C(=O)/C1=C\c1ccc(N(C)C)cc1	D2 antag 32
Cc1ccc(CN=c2c([N+](=O)[O-])nn(-c3ccc(Cl)cc3)n2O)cc1	none
O=C(NCCSCc1cccc(Cl)c1)C1CCN(S(=O)(=O)Cc2ccccc2)CC1	none (no result: D2 antag, D2 ag-2, D2 PAM-2)
CCOC(=O)C1CCN(c2nc3c(S(=O)(=O)c4ccccc4)nnn3c3ccsc23)CC1	none (no result: D2 ag-1, D2 antag, D2 ag-2, D2 PAM-2)
O=C(CCN1CCN(c2ccc(Cl)cc2)CC1)Nc1ccccc1F	D2 antag 36
O=C(CSc1nc(=O)n(Cc2ccccn2)c2c1CCC2)Nc1ccccc1	none (no result: D2 antag, D2 ag-2, D2 PAM-2)
Cc1ccc(CNS(=O)(=O)c2cc3c(cc2C)NC(=O)CO3)cc1	D2 antag 47.5
O=C(Nc1cc(F)ccc1F)c1ccc(-n2cncn2)c([N+](=O)[O-])c1	none
COc1ccc(OCCN2C(=O)NC(C)(c3ccc(C)cc3)C2=O)cc1 (stereo not drawn)	D2 PAM-1 66
Cc1ccc(CNC(=O)C2CCN(c3ncnc4c3nc3n4CCCCC3)CC2)cc1	none (no result: D2 antag, D2 ag-2, D2 PAM-2)
Cn1c(N)c(C(=O)CSc2nnc(-c3ccccc3F)n2N)c(=O)n(C)c1=O	D2 antag 34
COc1ccccc1Nc1nn2c(=O)c3ccc(C(=O)NCc4cccnc4)cc3nc2s1	D2 PAM-1 30 (no result: D2 ag-2, D2 PAM-2)
O=C(CN1C(=O)COc2ccc(S(=O)(=O)N3CCCC3)cc21)N1CCCC1	none
CCCC[n+]1ccn(C2=C([O-])c3ccccc3C(=O)/C2=N\S(=O)(=O)c2ccc(Cl)cc2)c1	D2 antag 33.7
COc1ccccc1CN1C[C@@H]2C[C@@H](c3ccc(C)c(C)c3)N3CCC[C@@]23C1=O	D2 antag 34.9
CCc1nnc2n1N=C(c1ccc(OC)cc1)CS2	D2 antag 34
COc1ccc(/C=N/NS(=O)(=O)c2ccccc2)cc1OS(=O)(=O)c1ccc(C)cc1	D2 antag 32
O=C(OCC(=O)N1CCCC1)c1c[nH]c2ccccc12	none
O=C1OCCN1N1CCOC1=O	none (no result: D2 ag-1, D2 antag, D2 PAM-1)
COc1ccc(Cl)cc1S(=O)(=O)N1CCN(Cc2cccc(F)c2)CC1	none (no result: D2 antag, D2 ag-2, D2 PAM-2)
C[C@H](CCC(=O)O)[C@H]1CC[C@H]2[C@@H]3CC[C@@H]4C[C@H](O)CC[C@]4(C)[C@H]3CC[C@]12C	none
Cc1[nH]c2ccccc2c1C(c1ccncc1)N1CCN(c2ccccn2)CC1 (stereo not drawn)	D2 ag-1 35
O=C(C[n+]1ccccc1)N/N=C/c1cc(Br)ccc1F	none
CN(C)CCOCCOc1ccc(Cl)cc1C(C)(C)C	D2 antag 64
CCCOc1ccc(C(=O)NNC(=S)NC(C)=O)cc1	none (no result: D2 ag-1, D2 antag)
CCOC(=O)CC1C(=O)NCCN1c1nc2ccc(C)cn2c(=O)c1/C=C1\SC(=S)N(C(C)CC)C1=O (stereo not drawn)	D2 ag-1 72.7, D2 antag 31.8 (no result: D2 ag-2, D2 PAM-2)
O=C(Nc1cc(Cl)cc(Cl)c1)c1cc(S(=O)(=O)N2CCC3(CC2)OCCO3)ccc1F	none (no result: D2 antag, D2 ag-2, D2 PAM-2)
CSc1ccc(CN2CCC2(C)C(=O)Nc2cccc(NS(C)(=O)=O)c2)cc1 (stereo not drawn)	none (no result: D2 ag-1, D2 antag, D2 PAM-1)
C=CCN1C(=O)/C(=C/c2ccc(O)c(OC)c2)S/C1=N/c1nccs1	D2 ag-1 45
COCCCNC(=O)C1C2C=CC3(CN(Cc4ccc(C)cc4)C(=O)C13)O2 (stereo not drawn)	D2 antag 39.1
COc1cc(/C=N/NC(=O)c2c(-c3ccccc3)noc2C)cc(OC)c1OC	D2 antag 56.3
CCOC(=O)[C@H]1[C@H]2COc3ccc(Br)cc3[C@H]2N2C(=O)CN(Cc3ccc(C)cc3)C(=O)[C@@]12C	D2 PAM-2 inconclusive (no result: D2 ag-1, D2 antag, D2 PAM-1)
CCOC(=O)c1ccc(CN2C(=O)c3ccccc3S2(=O)=O)cc1	none
Cc1ccc(S(=O)(=O)N2CCOCC2)cc1C(=O)OC1CCOC1=O (stereo not drawn)	D2 antag 41
C=CCn1c(SCC(=O)Nc2ncc(Cc3ccc(Br)cc3)s2)nnc1-c1ccncc1	D2 PAM-1 32.4
COc1cccc2sc3ccc(C#CC4(N)CCCCC4)cc3c(=O)c12	D2 antag 31
COc1ccccc1-c1cc(C(=O)Nc2c(C)nn(Cc3ccc(Cl)cc3)c2C)no1	none (no result: D2 antag, D2 ag-2, D2 PAM-2)
CN1CCCC(C)(C(=O)Nc2cccc(Oc3ccccc3)c2)C1 (stereo not drawn)	none (no result: D2 ag-1, D2 antag, D2 PAM-1)
COc1ccc(CCN(C)CCCC(C#N)(c2cc(OC)c(OC)c(OC)c2)C(C)C)cc1OC (stereo not drawn)	D2 antag 45.3
CCC(Sc1nccn1C)C(=O)Nc1ccc(Cl)cn1 (stereo not drawn)	none
CCN(CC)CCOC(=O)c1ccc(NC(=O)Cn2ncc3c([nH]c4ccc(C)cc43)c2=O)cc1	none (no result: D2 ag-1, D2 antag, D2 ag-2, D2 PAM-2)
CCN1CCN(c2nc(-c3ccccc3Cl)nc3ccccc23)CC1	D2 antag 38.5
O=C1NCCCCC1NC1CC(=O)N(c2ccccc2)C1=O (stereo not drawn)	none (no result: D2 ag-1, D2 antag, D2 PAM-1)
CN(C)C(=O)c1ccc(NC(=O)c2cccc(-n3cnnn3)c2)cc1	none (no result: D2 ag-1, D2 antag, D2 PAM-1)
C=CCC(O)(CC=C)CNC(=O)C1CCC(=O)N(CCCc2ccccc2)C1 (stereo not drawn)	none
CC(NC(=O)COC(=O)CC(c1ccccc1)c1ccccc1)c1ccccc1 (stereo not drawn)	none
COc1ccc(OCc2cc(C(=O)N3C[C@@H](C)O[C@@H](C)C3)no2)c(Cl)c1	none (no result: D2 ag-1, D2 antag, D2 PAM-1)
